# PubChem BioAssay AID720517 (National Center for Advancing Translational Sciences (NCATS), 2013)
# Inconclusive results are not listed. Where a call stands in place of a potency, no number is given. Activity calls are given as the source filed them. Calls follow the shape of the dose curve; as a rule, active = well fitted activation curve with a large enough effect; inconclusive = small, poorly fitted or top-dose-only effect; inactive = flat fitted curve, though single readings scatter.
# Test: qHTS for Inhibitors of Cell Surface uPA Generation: FP59 Counterscreen for Cherry-picked Compounds
# Conditions: FP59 anthrax toxin cytotoxicity counterscreen, cells; series mostly up to 115 µM
# Potency is read from the fitted curve at half-maximal effect.
row,Compound,Potency
1,O=C(CSC1=NS(=O)(=O)c2ccccc2N1)Nc1nccs1,inactive
2,NC(=O)CC(NC(=O)Cc1cccc2ccccc12)c1ccc(N2CCN(c3ccccc3)CC2)c([N+](=O)[O-])c1 (stereo not given),inactive
3,COc1cccc(C2CC(c3ccc(C)cc3)n3ncnc3N2)c1 (stereo not given),inactive
4,COc1ccccc1CNC(=O)CCn1c(=O)oc2ccccc21,inactive
5,CCOC(=O)c1ccccc1N=Cc1c(O)c2ccccc2oc1=O,inactive
6,COc1ccc(N2CCN(C(=O)COc3ccc4c(C)c(C)c(=O)oc4c3C)CC2)cc1,inactive
7,CC1CC(C)CN(CCCNC(=O)CN2C(=O)CSc3ccc(S(=O)(=O)N4CCOCC4)cc32)C1 (stereo not given),inactive
8,COc1ccc2nc3c(cc2c1)c(NC(=O)C1CCCO1)nn3CC(C)C (stereo not given),inactive
9,Oc1c(N=NC(=S)Nc2ccccc2F)c2ccccc2n1Cc1ccccc1Cl,inactive
10,COc1ncnc(NS(=O)(=O)c2ccc(N)cc2)c1OC,inactive
11,CCOc1ccc(NS(=O)(=O)c2coc(C(N)=O)c2)cc1,inactive
12,Fc1ccc(NC(=S)N2CCCC(c3ccccc3)=N2)cc1,inactive
13,CCNC(=S)NNC(=O)c1ccncc1,inactive
14,CC(=O)c1ccc(N=C2SCCCN2C(=O)C2CCCCC2)cc1,inactive
15,CC(C)CCN1C(=O)c2ccc(-c3nc4ccccc4c(=O)o3)cc2C1=O,inactive
16,C[N+]1(CC(O)c2ccccc2)CCCCCC1 (stereo not given),inactive
17,O=C(COc1ccccc1F)NCC(c1ccc(F)cc1)N1CCOCC1 (stereo not given),inactive
18,O=C(N/N=C/c1cccnc1)c1ccccc1[N+](=O)[O-],inactive
19,COc1cccc(-n2c(SCC(=O)Nc3cc(C)on3)nc3c([nH]c4ccccc43)c2=O)c1,inactive
20,CC1(C)CC(CCC(=O)NC(=S)Nc2ccccc2Cl)C(=O)O1 (stereo not given),inactive

row,Compound,Potency
1,COc1ccc(OC)c(S(=O)(=O)N2CCN(Cc3ccccc3)CC2)c1,inactive
2,O=C(N/N=C/c1cccs1)c1ccco1,inactive
3,Cc1ccnc(N2CCN(C(=O)CSc3nc4ccccc4nc3N3CCC(C)CC3)CC2)c1,65.6 µM (active)
4,COc1ccccc1CCNC(=O)C(=O)NCC1OCCN1S(=O)(=O)c1ccc(OC)c(OC)c1 (stereo not given),inactive
5,COc1cc(CN2CCNC(=O)C2CC(=O)NCCCC2CCCC2)cc(OC)c1 (stereo not given),inactive
6,Cc1noc(C)c1COc1ccc(C(=O)N2CCN(S(=O)(=O)c3ccc(Cl)cc3)CC2)cc1,inactive
7,CCOC(=O)C1CCN(S(=O)(=O)c2c[nH]c(=O)[nH]c2=O)CC1,inactive
8,CC(=O)COc1ccc2c(-c3cccc([N+](=O)[O-])c3)cc(=O)oc2c1,inactive
9,CCCCCN(C(=O)CCC(=O)OCCOc1cccc(Cl)c1)c1c(N)n(CCCC)c(=O)[nH]c1=O,inactive
10,Cc1ccc2oc(C(=O)N(Cc3ccc(N(C)C)cc3)C3CCS(=O)(=O)C3)c(C)c2c1 (stereo not given),inactive
11,COc1ccc2cc(CCNC(=O)c3ccc4c(c3)OCO4)c(=O)[nH]c2c1,inactive
12,Cc1oc2c(Cl)c(Cl)c(O)c(CN(C)C)c2c1C(=O)c1ccc(Cl)cc1,inactive
13,O=C(NCc1ccc(F)cc1)c1cc(S(=O)(=O)N2CCCCC2)ccc1N1CCOCC1,inactive
14,O=C(C[n+]1ccccc1)Nc1ccccc1C(F)(F)F,inactive
15,CCOc1ccc(C2(C)CC(=O)N(C)C2=O)cc1 (stereo not given),inactive
16,CN(C)C(=S)Nc1ccc(S(=O)(=O)N2CCCCC2)cc1,inactive
17,CC(=O)c1cccc(NC(=O)N2C3CCC2CC(O)(c2cccnc2)C3)c1 (stereo not given),inactive
18,C[C@H](CO)N1C[C@H](C)[C@@H](CN(C)C(=O)Nc2ccccc2)Oc2ccc(NC(=O)Cn3cnnn3)cc2C1=O,inactive
19,O=C(c1cc2cc([N+](=O)[O-])ccc2s1)N1CCOCC1,inactive
20,C[n+]1c2cc(N)ccc2cc2ccc(N)cc21,inactive
